High-throughput results deposited in PubChem by several laboratories.
CSC inhib: blocks cancer stem cells; cancer stem cell-like cells viability, luminescence; inhibition, % at 7.5 µM; 300,000 compounds, 1.1% hits; AID 2717; in the data active = inhibition above about 75%; inconclusive = no clear call, values can overlap the other calls; tested in HMLE shEcad cells
Mdm2 MdmX PPI: disrupts the human Mdm2-MdmX interaction; O15151+Q00987; SaOS-2 split-luciferase Mdm2/MdmX complementation, luminescence; inhibition, % at 8 µM; 330,000 compounds, 3% hits; AID 485346;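 active = inhibition of at least 50% at 8 µM in the primary screen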
Jurkat NFkB inh: lowers PMA/ionomycin-induced NF-kB signal in Jurkat cells; PMA/ionomycin-induced NF-kB luciferase reporter, luminescence; inhibition, % at 4 µM; 330,000 compounds, 0.53% hits; AID 435003; in the data active = inhibition above about 50%
697 NFkB inh: inhibitors of the PMA/ionomycin-induced NF-kB reporter in 697 B cells; 697 B-cell NF-kB luciferase reporter, 16 h; inhibition, % at 4 µM; 330,000 compounds, 0.33% hits; in the data active = inhibition above about 35%
Gli-Sufu antag: Gli-Sufu pathway antagonism | Sufu-KO-LIGHT fibroblasts, Gli luciferase reporter luminescence | AID 588413 | inhibition, % at 5 µM | 340,000 compounds, 0.74% hits;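 active = inhibition above about 55%, limit read from the data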;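 note: 0% = DMSO-treated cells and 100% = wells with medium but no cells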
aSyn UTR inh: MLPCN primary screen, SNCA 5' untranslated region | alpha-synuclein 5'UTR reporter, inhibitor activity | inhibition, % (tested at 7.5 µM) | AID 1813 | 300,000 compounds, 0.82% hits; in the data active = inhibition above about 60%; inconclusive = no clear call, values can overlap the other calls;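 note: H4 neuroglioblastoma cells stably carrying SNCA 5'UTR luciferase fusion; 0% = DMSO wells and 100% = positive control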
697 NFkB conf: lowers PMA/ionomycin-induced NF-kB signal in 697 B cells; shares compounds with 697 NFkB inh; 697 B-cell NF-kB luciferase, 16 h; 2,000 compounds, 35% hits; AID 449746; inhibition, % at 4 µM; in the data active = inhibition mostly above about 28%, no sharp cut-off; inactive = mostly below about 22%
Active calls of the source: *; ? = inconclusive; nt = no result given. Sampled rows, rich in hits. Any-hit rate of the full collection: about 4.5%.

SMILES	CSC inhib	Mdm2 MdmX PPI	Jurkat NFkB inh	697 NFkB inh	Gli-Sufu antag	aSyn UTR inh	697 NFkB conf
CCOC(=O)C(C(C)C)C(N)Cc1ccc(F)cc1 (stereo not drawn)	-4	5	10	8	-1	3	nt
N#Cc1cc2c(cc1NC(=O)CCn1cnnn1)OCO2	16	13	4	-10	-25	-11	nt
COC(=O)C1CCN(C(=O)C2CCC(=O)N(CCc3cccc(F)c3)C2)CC1 (stereo not drawn)	-2	-19	12	-2	5	5	nt
Cc1nc2cc(-c3cccc(F)c3)nn2c(C)c1CCC(=O)NC(C)CCc1ccco1 (stereo not drawn)	-8	27	24	42*	26	51	37*
COc1ccc(Nc2cc(=O)n(C3CCCCC3)c(=O)[nH]2)c(OC)c1	-8	9	21	17	4	37	nt
O=C(Nc1ccc(S(=O)(=O)NC2=NCCCCC2)cc1)c1ccc2ccccc2n1	nt	26	-5	-12	-1	-11	nt
COc1ccc(-n2ncc3c2CC(C)(C)CC3NC(=O)c2ccoc2C)cc1 (stereo not drawn)	-7	19	11	8	21	1	nt
Clc1ccc(CSc2nncn2-c2ccccn2)cc1	-15	3	9	-2	-21	2	nt
CC(=O)N=c1sccn1CC(=O)c1ccc([N+](=O)[O-])cc1	-8	-9	9	36*	3	-12	19
O=C(Nc1cccc(Oc2ccc3c(c2)C(=O)NC3=O)c1)c1cccs1	4	0	17	39*	-8	-6	14*
COc1ccc(S(=O)(=O)N2CCN(Cc3ccccc3)CC2)c(C)c1	-11	28	1	7	5	-18	nt
O=C(c1ccccc1)c1ccc(OCCCN2CCCC2)cc1	62	-29	-21	-25	5	-31	nt
COc1cc(C2c3cc4c(cc3OC(N3CCCCC3)C2C)OCO4)cc(OC)c1O (stereo not drawn)	nt	nt	nt	nt	-3	nt	nt
NC(=O)C1CCN(C(=O)COc2ccc3ccccc3c2Br)CC1	-11	8	9	57*	4	-27	60*
Cn1nnnc1Sc1ncnc2scc(-c3ccccc3C(F)(F)F)c12	25	39	-27	-60	28	nt	nt
Cc1cc2c(cc1C)CSC(c1ccc3ccccc3c1O)SC2	4	39	-10	-100	6	24	nt
Cc1onc(-c2c(F)cccc2Cl)c1C(=O)NC1CCSC1=O (stereo not drawn)	-7	20	-4	3	-1	20	nt
N#Cc1sc(=O)[nH]c1Cl	0	12	17	42*	3	4	13
COc1ccc(C=NNc2ccc([N+](=O)[O-])cc2S(=O)(=O)Nc2ccccc2C(=O)O)cc1OC	33	-10	-13	-8	3	nt	nt
CC(C)CCNC(=O)CCCOc1cc(=O)n(C)c2ccccc12	8	40	-9	52*	33	-4	55*
CCc1ccc(/C=C2/SC(=S)N(CCC(=O)Nc3ccc(C(=O)O)cc3)C2=O)cc1	-5	27	13	77*	nt	40	72*
COc1ccc(C(=O)NNC(=S)NC(=O)c2cccs2)cc1	nt	28	-11	11	-17	12	nt
O=C(Cc1ccccc1)NC(NC(=S)Nc1cc(Cl)ccc1Cl)C(Cl)(Cl)Cl (stereo not drawn)	-18	8	1	14	0	-21	nt
CCCc1c(C(=O)N/N=C/c2cccnc2)nnn1-c1nonc1N	-10	22	-6	-4	-8	-4	nt
CCCCNC1=CC(=O)C(=O)c2ccccc21	8	-11	-3	14	-2	40	nt
SMILES	CSC inhib	Mdm2 MdmX PPI	Jurkat NFkB inh	697 NFkB inh	Gli-Sufu antag	aSyn UTR inh	697 NFkB conf
O=C(Nc1nc2c(Br)cc(Br)cc2c(=O)s1)c1ccco1	54	20	15	36*	10	-31	37*
O=C(CN(CC1CCCO1)C(=O)CCC(=O)Nc1nccs1)NCC1CCCO1 (stereo not drawn)	-9	-16	4	-24	-3	-2	nt
Cc1c(CC(=O)NCCCC(=O)O)c(=O)oc2cc3c(cc12)CCC(C)(C)O3	-8	5	-2	52*	3	51	51*
CC(C)(C)c1ccc(S(=O)(=O)NCC(=O)Nc2ccc(-c3nc4ccccc4s3)cc2)cc1	13	-9	-31	-157	-18	-101	nt
CCOC(=O)C(=CNc1cc(C)ccc1C)C(=O)OCC	-6	12	1	38*	-1	6	29*
Cc1cccc(/C=C2\CCC(=C3SCCCS3)C2=O)c1	-16	23	-119	-319	-60	85*	-358
O=S(=O)(c1cnc(Cl)c(Cl)c1)N1CCCc2ccccc21	16	33	19	43*	-5	-34	37*
COc1ccc(CC(=O)Nc2ccc(N3CCOCC3)cc2)cc1S(=O)(=O)N1CCOCC1	7	12	4	39*	-5	-4	-7
Cc1cccc2cc(CN(Cc3ccco3)C(=O)c3ccncc3)c(=O)[nH]c12	-3	3	-1	36*	-42	-6	-3
Cc1cc(N(CCO)CCO)ccc1N=Nc1cc(F)ccc1F	22	-79	-42	-9	7	-137	nt
O=C(O)c1cccc(Nc2ncnc3sccc23)c1	14	-6	-17	52*	3	-3	0
CC(=O)c1ccc(Nc2nc(N3CCOCC3)nc(N3CCOCC3)n2)cc1	-11	16	-18	14	-3	-9	nt
COC(=O)[C@]1(C)N[C@H](CN(C)S(=O)(=O)c2ccc(C)cc2)[C@@H]2C(=O)N(Cc3ccccc3)C(=O)[C@@H]21	nt	21	-4	0	-7	nt	nt
Oc1ccc(/C=N/Nc2nc(-c3cccnc3)nc3ccccc23)c(O)c1	16	33	10	-18	-19	-46	nt
COc1cc(OC)cc(C(=O)NNC(=O)CCC(=O)c2cccs2)c1	nt	17	6	-4	-5	5	nt
COC(=O)c1ccc(NC(=S)NC2CC3CCC2C3)cc1 (stereo not drawn)	19	-29	-43	-47	-26	-38	nt
O=C(Nc1ccc(N2CCOCC2)cc1)c1ccc(Cl)c(S(=O)(=O)N2CCCC2)c1	nt	24	46	-10	38	nt	nt
O=C(N/N=C/c1ccc([N+](=O)[O-])o1)c1sc2ccccc2c1Cl	22	22	4	-1	-6	-59	nt
CCn1c(SCC(=O)NNC(=O)c2ccccc2)nnc1-c1ccncc1	-4	17	6	42*	2	7	-2
CCc1noc(C)c1C(=O)Nc1ccc(Cl)c(S(=O)(=O)N2CCCCC2)c1	-10	-1	18	-21	11	13	nt
